Reference: PubChem BioAssay (Tox21)
Results filed as inconclusive are left out. Activity calls are given as the source filed them. Unless noted, calls come from the whole dose curve; as a rule, active = well fitted curve in the direction sought with a large enough effect in the repeat runs; inconclusive = weak or mixed curves; inactive = no such curve, though single readings can be large; an effect the other way counts as inactive or inconclusive.

Legend:
[1] = qHTS assay to identify small molecule antagonists of the peroxisome proliferator-activated receptor delta (PPARd) signaling pathway - cell viability counter screen (AID 743213); note: nearly all actives have a fitted effect of over 50% in size
Summary of the method: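 HEK293H cells with the PPARd UAS-bla reporter, co-treated 17 h at 37 C with compounds and L165041 (300 nM final), were lysed with CellTiter-Glo. Luminescence indicated viable cell content.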

[2] = biological target: Peroxisome proliferator-activated receptor delta (Homo sapiens) (UniProt Q03181); experiment: qHTS assay to identify small molecule antagonists of the peroxisome proliferator-activated receptor delta (PPARd) signaling pathway (AID 743215; active = well fitted inhibition curve with a large enough effect in the signal ratio in the repeat runs, not every such curve was filed as active; the % refers to the signal ratio;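 note: cells stimulated with agonist L165041 at 300 nM final during compound exposure; series mostly up to about 62 µM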)
Sequence of Peroxisome proliferator-activated receptor delta (Homo sapiens) (Q03181 whole entry, looked up): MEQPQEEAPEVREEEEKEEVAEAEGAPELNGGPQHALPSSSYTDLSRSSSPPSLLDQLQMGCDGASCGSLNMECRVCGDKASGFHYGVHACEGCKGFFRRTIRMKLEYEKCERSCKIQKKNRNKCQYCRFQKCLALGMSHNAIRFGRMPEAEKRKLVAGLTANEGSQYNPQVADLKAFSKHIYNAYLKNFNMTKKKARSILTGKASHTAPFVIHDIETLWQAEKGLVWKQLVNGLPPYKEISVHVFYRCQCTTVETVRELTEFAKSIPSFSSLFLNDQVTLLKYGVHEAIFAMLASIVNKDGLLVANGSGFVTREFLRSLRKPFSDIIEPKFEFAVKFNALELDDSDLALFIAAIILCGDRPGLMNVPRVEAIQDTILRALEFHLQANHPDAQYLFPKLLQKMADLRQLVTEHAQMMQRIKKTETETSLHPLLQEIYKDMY
Summary of the method: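 Antagonist-mode beta-lactamase reporter screen: HEK293H cells with UAS-bla under PPARd control, stimulated by 300 nM L165041 (final) alongside test compound for 17 h at 37 C, then FRET fluorescence after 2 h substrate incubation.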

[3] = qHTS assay to identify small molecule agonists of the farnesoid-X-receptor (FXR) signaling pathway - cell viability counter screen (AID 743218); note: nearly all actives have a fitted effect of over 45% in size
Summary of the method: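 In GeneBLAzer FXR-UAS-bla HEK 293T cells, compounds act for 16 h at 37 C. Cell viability is then scored in the reporter wells by CellTiter-Glo, 30 min at RT, luminescence.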

[4] = qHTS assay to identify small molecule antagonists of the farnesoid-X-receptor (FXR) signaling pathway - cell viability counter screen (AID 743221; active = well fitted cell-killing curve with a large enough effect in the repeat runs, not every such curve was filed as active; note: nearly all actives have a fitted effect of over 50% in size)
Summary of the method: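 Compound effects on cell number were measured as CellTiter-Glo luminescence in HEK 293T cells expressing FXR-UAS-bla, after 16 h at 37 C with 50 uM CDCA (final).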

[5] = qHTS assay to identify small molecule agonists of the vitamin D receptor (VDR) signaling pathway - cell viability counter screen (AID 743224); note: series mostly up to about 63 µM; nearly all actives have a fitted effect of over 50% in size
Summary of the method: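 VDR-bla cell line, quantitative HTS format; 16 h compound incubation (37C, 5% CO2); ATP-based CellTiter-Glo luminescence measured in the reporter assay wells.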

[6] = biological target: Bile acid receptor (Homo sapiens) (UniProt Q96RI1); experiment: qHTS assay to identify small molecule agonists of the farnesoid-X-receptor (FXR) signaling pathway (AID 743220; active = well fitted activation curve with a large enough effect in the signal ratio in the repeat runs, not every such curve was filed as active; the % refers to the signal ratio)
Sequence of Bile acid receptor (Homo sapiens) (Q96RI1 whole entry, looked up): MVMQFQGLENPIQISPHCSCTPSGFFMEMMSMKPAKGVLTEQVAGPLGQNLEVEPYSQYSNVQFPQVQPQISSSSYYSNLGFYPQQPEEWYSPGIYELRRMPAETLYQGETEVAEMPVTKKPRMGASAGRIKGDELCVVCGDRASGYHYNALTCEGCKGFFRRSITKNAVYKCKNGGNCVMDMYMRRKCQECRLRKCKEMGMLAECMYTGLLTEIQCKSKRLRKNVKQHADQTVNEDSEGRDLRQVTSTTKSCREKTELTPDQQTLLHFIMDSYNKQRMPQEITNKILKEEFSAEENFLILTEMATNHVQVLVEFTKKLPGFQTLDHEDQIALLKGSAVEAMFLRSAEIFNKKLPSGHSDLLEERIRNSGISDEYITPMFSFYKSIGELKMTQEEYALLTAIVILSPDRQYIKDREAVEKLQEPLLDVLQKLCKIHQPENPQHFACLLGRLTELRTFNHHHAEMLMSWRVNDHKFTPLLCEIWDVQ
Summary of the method: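 Beta-lactamase reporter under UAS control in GeneBLAzer FXR HEK 293T cells (5000/well) measured with LiveBLAzer FRET substrate after 2 h at room temperature. Compound exposure lasted 16 h at 37C.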

[7] = biological target: Vitamin D3 receptor (Homo sapiens) (UniProt P11473); experiment: qHTS assay to identify small molecule agonists of the vitamin D receptor (VDR) signaling pathway (AID 743222; calls by dose curve)
Sequence of Vitamin D3 receptor (Homo sapiens) (P11473 whole entry, looked up): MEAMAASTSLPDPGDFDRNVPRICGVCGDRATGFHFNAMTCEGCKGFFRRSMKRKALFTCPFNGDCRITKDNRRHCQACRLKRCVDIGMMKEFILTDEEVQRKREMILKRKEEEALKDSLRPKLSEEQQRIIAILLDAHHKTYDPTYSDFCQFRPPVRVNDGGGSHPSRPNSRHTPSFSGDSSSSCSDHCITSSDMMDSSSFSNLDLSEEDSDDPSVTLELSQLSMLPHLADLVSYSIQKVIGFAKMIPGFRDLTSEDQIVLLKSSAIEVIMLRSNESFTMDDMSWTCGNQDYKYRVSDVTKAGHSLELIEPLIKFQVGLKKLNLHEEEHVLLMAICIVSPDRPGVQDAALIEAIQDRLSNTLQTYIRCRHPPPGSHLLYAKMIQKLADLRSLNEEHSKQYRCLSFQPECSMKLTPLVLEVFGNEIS
Summary of the method: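 Agonist activity measured in VDR-bla reporter cells. Exposure 16 h, 37C, 5% CO2; detection by B/G FRET substrate, 2 h RT.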

[8] = biological target: Vitamin D3 receptor (Homo sapiens) (UniProt P11473); experiment: qHTS assay to identify small molecule antagonists of the vitamin D receptor (VDR) signaling pathway (AID 743223; active = well fitted inhibition curve with a large enough effect in the signal ratio in the repeat runs, not every such curve was filed as active; the % refers to the signal ratio)
Summary of the method: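 Beta-lactamase activity in VDR-bla cells is measured by FRET substrate fluorescence (2 h, room temperature) after cells spend 16 h at 37C with test compound and 3 nM final 1alpha,25-dihydroxyvitamin D3.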

[9] = biological target: Peroxisome proliferator-activated receptor delta (Homo sapiens) (UniProt Q03181); experiment: qHTS assay to identify small molecule agonists of the peroxisome proliferator-activated receptor delta (PPARd) signaling pathway (AID 743212; calls by dose curve)
Summary of the method: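 HEK293H UAS-bla reporter cells, human PPARd system; compounds delivered in DMSO after 5 h plating, then at 37 C. Beta-lactamase FRET read, 2 h RT substrate step.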

[10] = biological target: Bile acid receptor (Homo sapiens) (UniProt Q96RI1); experiment: qHTS assay to identify small molecule antagonists of the farnesoid-X-receptor (FXR) signaling pathway (AID 743217; active = well fitted inhibition curve with a large enough effect in the signal ratio in the repeat runs, not every such curve was filed as active; the % refers to the signal ratio)
Summary of the method: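 Beta-lactamase reporter under UAS control in HEK 293T cells; compound exposure 16 h at 37 °C in the presence of chenodeoxycholic acid (50 uM final); signal from B/G FRET substrate after 2 h at room temperature.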

Measured: outcome

CC1(C)[C@@H]2CC[C@@]1(C)[C@H](O)C2
inactive: [1] | [2] | [3] | [4] | [5]

C[N+]1(C)CCCC(OC(=O)C(O)(c2ccccc2)c2ccccc2)C1 (stereo unspecified)
not listed: [9] | [10]
inactive: all other assays above

NC(=O)N1c2ccccc2CC(=O)c2ccccc21
inactive: [1] | [2] | [3] | [4] | [7]

OCCc1ccccn1
inactive: [1] | [2] | [3] | [4] | [8] | [5]

O=C(O)CNC(=O)c1ccc(CO)o1
inactive: [9] | [2] | [3] | [4] | [5]

CN(C)CCN(C)CCN(C)C
inactive: [9] | [3] | [4] | [5]

O=Cc1cccc(Br)c1
not listed: [9] | [10]
inactive: all other assays above

CC(C)C(=O)OC(=O)C(C)C
inactive: [1] | [2] | [3] | [4] | [7] | [5]

CCOC(=O)C(=O)CCCCCCl
inactive: [1] | [2] | [3] | [6] | [4] | [7]

Nc1ccn([C@@H]2O[C@H](CO)[C@@H](O)C2O)c(=O)n1 (stereo partly specified)
not listed: [7] | [8] | [9]
inactive: all other assays above

CCOc1ccc2nc(S(N)(=O)=O)sc2c1
inactive: [1] | [2] | [3] | [4] | [5]

CN(C)C(=O)Oc1ccc[n+](C)c1
inactive: [9] | [3] | [4]

CCCC(=O)O[C@]1(C(=O)CC)CC[C@H]2[C@@H]3CCC4=CC(=O)CC[C@]4(C)[C@H]3[C@@H](O)C[C@@]21C
inactive: [1] | [2] | [3] | [4] | [5]

C=C(C)C(=O)OCC(O)CO (stereo unspecified)
not listed: [9] | [10]
inactive: all other assays above

CC/C=C\CCOC(C)OCC (stereo unspecified)
inactive: [1] | [2] | [3] | [4] | [8] | [5]

CCOC(=O)COC(=O)c1ccccc1C(=O)OCC
not listed: [6] | [9] | [10]
inactive: all other assays above

Clc1cc(Cl)c(Cl)nc1Cl
inactive: [1] | [2] | [3] | [6] | [4] | [7]

CC(=O)C1CCCCC1=O (stereo unspecified)
not listed: [5] | [9]
inactive: all other assays above

CC(C)COC(=O)c1ccc(N)cc1
inactive: [9] | [3] | [4] | [7] | [8] | [5]

CC(=O)c1cnccn1
not listed: [8] | [9]
inactive: all other assays above

CCCCOC(=O)CCC(C)=O
inactive: [9] | [3] | [4] | [7]

CCC1C(=O)OCC1Cc1cncn1C (stereo unspecified)
inactive: [1] | [2] | [3] | [4] | [7] | [5]

CC(C)(C)c1ccc(-c2ccc(C(C)(C)C)cc2)cc1
not listed: [7] | [8] | [9]
inactive: all other assays above

O=C1c2ccccc2C(=O)c2cc(O)ccc21
not listed: [6] | [9] | [10]
inactive: all other assays above

O=C(O)CC(C(=O)O)S(=O)(=O)O (stereo unspecified)
inactive: [9] | [3] | [4] | [7]

CCOC(=O)COc1cc(-n2ncc(C(F)(F)F)c(C)c2=O)c(F)cc1Cl
inactive: [1] | [2] | [3] | [4] | [7]

CCCc1nn(C)c2c(=O)[nH]c(-c3cc(S(=O)(=O)N4CCN(C)CC4)ccc3OCC)nc12
inactive: [1] | [2] | [3] | [4] | [8] | [5]

C=CCCCCCCCCC(=O)OCC
inactive: [1] | [2] | [3] | [4] | [7] | [5]

CCCCCC(C)N (stereo unspecified)
inactive: [1] | [2] | [3] | [4] | [5]

CCOc1c(N2CCOCC2)cnn(C)c1=O
not listed: [6] | [9] | [10]
inactive: all other assays above

c1ccc2sc(SN3CCOCC3)nc2c1
inactive: [1] | [2] | [3] | [4] | [7] | [8]

[O-][n+]1cccc(CO)c1
not listed: [6] | [9] | [10]
inactive: all other assays above

CC[N+](CC)(CC(=O)Nc1c(C)cccc1C)Cc1ccccc1 (tested in a mixture with another compound)
inactive: [1] | [3] | [4]

O=S(=O)(O)c1cccc2c(S(=O)(=O)O)cccc12
inactive: [1] | [3] | [4] | [7]

C=CC(=O)OCCCl
not listed: [2] | [9] | [10]
inactive: all other assays above

C=CCOCC(O)CO (stereo unspecified)
inactive: [1] | [10] | [3] | [4] | [7] | [5]

CC(C#N)(CCC(=O)O)N=NC(C)(C#N)CCC(=O)O (stereo unspecified)
not listed: [2] | [9]
inactive: all other assays above

CNCCO
inactive: [1] | [2] | [6] | [4] | [5]

CC(C)=CCC/C(C)=C/C#N
inactive: [1] | [10] | [3] | [6] | [4] | [7]

CCCCc1ccc2c(n1)[C@@H](c1ccc(OC)cc1C[C@H](C)C(=O)O)[C@H](C(=O)O)[C@H]2c1ccc2c(c1)OCO2
not listed: [2] | [9] | [10]
inactive: all other assays above

C=C(C)C(=O)OCCOCCOCCOCCOC(=O)C(=C)C
not listed: [2] | [9]
inactive: all other assays above

NCCCC[C@H](N[C@@H](CCc1ccccc1)C(=O)O)C(=O)N1CCC[C@H]1C(=O)O
inactive: [1] | [10] | [3] | [6] | [4] | [5]

NS(=O)(=O)Cc1noc2ccccc12
inactive: [1] | [3] | [6] | [4] | [5]

NC(=O)NC1N=C([O][Al])NC1=O (stereo unspecified)
inactive: [1] | [3] | [6] | [4] | [5]

O=C1NC(=O)C2CC=CCC12 (stereo unspecified)
not listed: [2] | [7] | [9]
inactive: all other assays above

CCN[C@H]1C[C@H](C)S(=O)(=O)c2sc(S(N)(=O)=O)cc21
inactive: [1] | [3] | [6] | [4] | [7] | [5]

Cc1ccc(-c2ncc(Cl)cc2-c2ccc(S(C)(=O)=O)cc2)cn1
inactive: [1] | [10] | [3] | [6] | [4] | [5]

CO[C@@]1(NC(=O)CSC[C@@H](N)C(=O)O)C(=O)N2C(C(=O)O)=C(CSc3nnnn3C)CS[C@@H]21
inactive: [1] | [3] | [6] | [4] | [8]

CCN(C=O)CC
inactive: [1] | [10] | [3] | [6] | [4] | [8]

NO
inactive: [1] | [3] | [4] | [7]
